In the supplement of paper PMC8728848:
This excerpt belongs to a sample that is enriched for the strongest signals.

Columns and labels:
Experiment in all cases: glycan array binding signal (z-score within array); higher = stronger binding
Conditions in all cases: glycan notation: IUPAC condensed, linker removed
[1] = target: Fuc(a1-2)Gal(b1-3)GalNAc(b1-4)[Neu5Ac(a2-3)]Gal(b1-4)Glc
Outline: (§1)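 From the Consortium for Functional Glycomics database, 3228 arrays were curated, keeping only those whose protein sequence was available. Binding is given as a within-array Z-score averaged across arrays sharing a protein sequence and across linkers. Negative Z-scores can be read as non-binding.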

[2] = target: Fuc(a1-2)[Gal(a1-4)]Gal(b1-4)GlcNAc
Outline: as §1

[3] = target: Fuc(a1-2)[GalNAc(a1-3)]Gal(b1-3)GalNAc(b1-3)Gal(a1-4)Gal(b1-4)Glc
Outline: as §1

[4] = target: Fuc(a1-2)[GalNAc(a1-3)]Gal(b1-4)GlcNAc(b1-3)Gal(b1-4)GlcNAc
Outline: as §1

[5] = target: Fuc(a1-3)[Gal(b1-4)]GlcNAc
Outline: as §1

[6] = target: Fuc(a1-3)[Gal(b1-4)]GlcNAc(b1-6)GalNAc
Outline: as §1

[7] = target: Fuc(a1-4)GlcNAc
Outline: as §1

[8] = target: Gal(a1-3)Gal(b1-3)GlcNAc(b1-2)Man(a1-3)[Gal(a1-3)Gal(b1-3)GlcNAc(b1-2)Man(a1-6)]Man(b1-4)GlcNAc(b1-4)GlcNAc
Outline: as §1

[9] = target: Gal(a1-3)Gal(b1-3)[Fuc(a1-4)]GlcNAc(b1-2)Man(a1-3)[Gal(a1-3)Gal(b1-3)[Fuc(a1-4)]GlcNAc(b1-2)Man(a1-6)]Man(b1-4)GlcNAc(b1-4)GlcNAc
Outline: as §1

[10] = target: Gal(a1-3)Gal(b1-4)GlcNAc(b1-2)Man(a1-3)[Gal(a1-3)Gal(b1-4)GlcNAc(b1-2)Man(a1-6)]Man(b1-4)GlcNAc(b1-4)GlcNAc
Outline: as §1

[11] = target: Gal(a1-3)Gal(b1-4)GlcNAc(b1-3)GalNAc
Outline: as §1

[12] = target: Gal(a1-3)[Gal(a1-4)]Gal(b1-4)GlcNAc
Outline: as §1

[13] = target: Gal(a1-4)Gal(b1-3)GlcNAc(b1-2)Man(a1-3)[Gal(a1-4)Gal(b1-3)GlcNAc(b1-2)Man(a1-6)]Man(b1-4)GlcNAc(b1-4)GlcNAc
Outline: as §1

[14] = target: Gal(b1-3)GlcNAc(b1-2)Man(a1-3)[GlcNAc(b1-4)][Gal(b1-3)GlcNAc(b1-2)Man(a1-6)]Man(b1-4)GlcNAc(b1-4)GlcNAc
Outline: as §1

[15] = target: Gal(b1-3)GlcNAc(b1-3)GalNAc
Outline: as §1

[16] = target: Gal(b1-3)[Fuc(a1-4)]GlcNAc(b1-3)Gal(b1-4)[Fuc(a1-3)]GlcNAc
Outline: as §1

[17] = target: Gal(b1-4)GlcNAc(a1-6)Gal(b1-4)GlcNAc
Outline: as §1

[18] = target: Gal(b1-4)GlcNAc(b1-3)Gal(b1-3)GalNAc
Outline: as §1

[19] = target: Gal(b1-4)GlcNAc(b1-3)Gal(b1-3)GlcNAc
Outline: as §1

[20] = target: Gal(b1-4)GlcNAc(b1-3)Gal(b1-4)GlcNAc
Outline: as §1

[21] = target: Gal(b1-4)GlcNAc(b1-3)Gal(b1-4)GlcNAc(b1-2)[Gal(b1-4)GlcNAc(b1-3)Gal(b1-4)GlcNAc(b1-6)]Man(a1-6)[Gal(b1-4)GlcNAc(b1-3)Gal(b1-4)GlcNAc(b1-2)Man(a1-3)]Man(b1-4)GlcNAc(b1-4)[Fuc(a1-6)]GlcNAc
Outline: as §1

[22] = target: Gal(b1-4)GlcNAc(b1-3)Gal(b1-4)GlcNAc(b1-3)Gal(b1-4)GlcNAc(b1-2)[Gal(b1-4)GlcNAc(b1-3)Gal(b1-4)GlcNAc(b1-3)Gal(b1-4)GlcNAc(b1-6)]Man(a1-6)[Gal(b1-4)GlcNAc(b1-3)Gal(b1-4)GlcNAc(b1-3)Gal(b1-4)GlcNAc(b1-2)Man(a1-3)]Man(b1-4)GlcNAc(b1-4)[Fuc(a1-6)]GlcNAc
Outline: as §1

[23] = target: Gal(b1-4)GlcNAc(b1-3)Gal(b1-4)GlcNAc(b1-3)Gal(b1-4)GlcNAc(b1-3)Gal(b1-4)GlcNAc(b1-2)Man(a1-3)[Gal(b1-4)GlcNAc(b1-3)Gal(b1-4)GlcNAc(b1-3)Gal(b1-4)GlcNAc(b1-3)Gal(b1-4)GlcNAc(b1-2)Man(a1-6)]Man(b1-4)GlcNAc(b1-4)[Fuc(a1-6)]GlcNAc
Outline: as §1

[24] = target: Gal(b1-4)GlcNAc(b1-3)Gal(b1-4)GlcNAc(b1-3)Gal(b1-4)GlcNAc(b1-3)Gal(b1-4)GlcNAc(b1-2)[Gal(b1-4)GlcNAc(b1-3)Gal(b1-4)GlcNAc(b1-3)Gal(b1-4)GlcNAc(b1-3)Gal(b1-4)GlcNAc(b1-6)]Man(a1-6)[Gal(b1-4)GlcNAc(b1-3)Gal(b1-4)GlcNAc(b1-3)Gal(b1-4)GlcNAc(b1-3)Gal(b1-4)GlcNAc(b1-2)Man(a1-3)]Man(b1-4)GlcNAc(b1-4)[Fuc(a1-6)]GlcNAc
Outline: as §1

[25] = target: Gal(b1-4)GlcNAc(b1-3)Gal(b1-4)GlcNAc(b1-3)Gal(b1-4)GlcNAc(b1-3)Gal(b1-4)GlcNAc(b1-3)Gal(b1-4)GlcNAc(b1-2)Man(a1-3)[Gal(b1-4)GlcNAc(b1-3)Gal(b1-4)GlcNAc(b1-3)Gal(b1-4)GlcNAc(b1-3)Gal(b1-4)GlcNAc(b1-3)Gal(b1-4)GlcNAc(b1-2)Man(a1-6)]Man(b1-4)GlcNAc(b1-4)[Fuc(a1-6)]GlcNAc
Outline: as §1

[26] = target: Gal(b1-4)GlcNAc(b1-3)[GlcNAc(b1-6)]Gal(b1-4)GlcNAc
Outline: as §1

[27] = target: Gal(b1-4)GlcNAc(b1-6)[Gal(b1-4)GlcNAc(b1-3)]GalNAc
Outline: as §1

[28] = target: Gal3S(b1-4)[Fuc(a1-3)]GlcNAc6S
Outline: as §1

[29] = target: Gal6P(b1-4)GlcNAc
Outline: as §1

[30] = target: GalNAc(b1-3)Gal(a1-6)Gal(b1-4)Glc
Outline: as §1

[31] = target: GalNAc(b1-4)GlcNAc
Outline: as §1

[32] = target: GalNAc(b1-4)GlcNAc(b1-2)Man(a1-3)[GalNAc(b1-4)GlcNAc(b1-2)Man(a1-6)]Man(b1-4)GlcNAc(b1-4)GlcNAc
Outline: as §1

[33] = target: GalNAc4S6S(b1-4)GlcNAc
Outline: as §1

[34] = target: Glc(a1-6)Glc(a1-6)Glc(a1-6)Glc
Outline: as §1

[35] = target: GlcA(b1-3)GlcNAc
Outline: as §1

[36] = target: GlcNAc(b1-3)Gal(b1-4)GlcNAc(b1-2)Man(a1-3)[GlcNAc(b1-3)Gal(b1-4)GlcNAc(b1-2)Man(a1-6)]Man(b1-4)GlcNAc(b1-4)GlcNAc
Outline: as §1

[37] = target: GlcNAc(b1-3)Gal(b1-4)GlcNAc(b1-3)Gal(b1-4)GlcNAc(b1-3)Gal(b1-4)GlcNAc(b1-2)[GlcNAc(b1-3)Gal(b1-4)GlcNAc(b1-3)Gal(b1-4)GlcNAc(b1-3)Gal(b1-4)GlcNAc(b1-6)]Man(a1-6)[GlcNAc(b1-3)Gal(b1-4)GlcNAc(b1-3)Gal(b1-4)GlcNAc(b1-3)Gal(b1-4)GlcNAc(b1-2)Man(a1-3)]Man(b1-4)GlcNAc(b1-4)[Fuc(a1-6)]GlcNAc
Outline: as §1

[38] = target: GlcNAc(b1-6)Gal(b1-4)GlcNAc
Outline: as §1

[39] = target: Man(a1-3)[Man(a1-6)]Man(b1-4)GlcNAc(b1-4)GlcNAc
Outline: as §1

[40] = target: Man(a1-3)[Man(a1-6)]Man(b1-4)GlcNAc(b1-4)[Fuc(a1-6)]GlcNAc
Outline: as §1

[41] = target: MurNAc(b1-4)GlcNAc
Outline: as §1

[42] = target: Neu5Ac(a2-3)Gal(b1-3)GalNAc
Outline: as §1

[43] = target: Neu5Ac(a2-3)Gal(b1-3)GlcNAc(b1-2)Man(a1-3)[Neu5Ac(a2-3)Gal(b1-3)GlcNAc(b1-2)Man(a1-6)]Man(b1-4)GlcNAc(b1-4)GlcNAc
Outline: as §1

[44] = target: Neu5Ac(a2-3)Gal(b1-4)GlcNAc(b1-2)[Neu5Ac(a2-3)Gal(b1-4)GlcNAc(b1-6)]Man(a1-6)[Neu5Ac(a2-3)Gal(b1-4)GlcNAc(b1-2)Man(a1-3)]Man(b1-4)GlcNAc(b1-4)GlcNAc
Outline: as §1

[45] = target: Neu5Ac(a2-3)Gal(b1-4)GlcNAc(b1-3)Gal(b1-4)GlcNAc
Outline: as §1

[46] = target: Neu5Ac(a2-3)Gal(b1-4)GlcNAc(b1-3)Gal(b1-4)GlcNAc(b1-3)Gal(b1-4)GlcNAc(b1-2)Man(a1-3)[Neu5Ac(a2-3)Gal(b1-4)GlcNAc(b1-3)Gal(b1-4)GlcNAc(b1-3)Gal(b1-4)GlcNAc(b1-2)Man(a1-6)]GalNAc
Outline: as §1

[47] = target: Neu5Ac(a2-6)Gal(b1-4)GlcNAc(b1-2)Man(a1-3)[GlcNAc(b1-4)][Neu5Ac(a2-6)Gal(b1-4)GlcNAc(b1-2)Man(a1-6)]Man(b1-4)GlcNAc(b1-4)GlcNAc
Outline: as §1

[48] = target: Neu5Ac(a2-6)Gal(b1-4)GlcNAc(b1-2)[Neu5Ac(a2-6)Gal(b1-4)GlcNAc(b1-4)]Man(a1-3)[GlcNAc(b1-4)][Neu5Ac(a2-6)Gal(b1-4)GlcNAc(b1-4)Man(a1-6)]Man(b1-4)GlcNAc(b1-4)GlcNAc
Outline: as §1

[49] = target: Neu5Ac(a2-6)Gal(b1-4)GlcNAc6S
Outline: as §1

[50] = target: Neu5Ac(a2-8)Neu5Ac(a2-8)Neu5Ac(a2-3)Gal(b1-4)Glc
Outline: as §1

B1: GS13971A-bth-447-22-447 (Bacteroides thetaiotaomicron) (protein)
chain: EDVDNERSKGMFSASQSGFSTIEVYDLGPLNKIDLSIAKAGLEDTGGTVTFSVEQSLLDSLNNADGTSYQLLPPECYTIENATYSVSPGGDRRVTGGSLVYDPHKIYNLCGFDELKYVLPLRVSSTGTPMNSDRTATLYGFIVKEAIVRLASTGGDFVVEGGTTTSPMNLDTEISFENEWDLTTSFATKGADYVDNYNSANSTYYIPLPSDFYTLPDVTIAKGKTTGGSAISLLGETLPPGNYLLPVSLGGLSGQGDASINIDKETVANYFVIKQGGPINRDHWTVTANTEEKTGEVSAAYPHNGQTISLIDGEINTFWHSKWQGGEVAPPYEIILDMGKENSVSQLGLIARQNALTSMNLEIYAGDDGETWNLIGKYFFDGSIKTEQMVPVKACDARWIRIYIPTLGSGSSVGHLAEIYVYGTDK
- glycan array binding signal (z-score) [1]: -0.611
- glycan array binding signal (z-score) [2]: 1.4
- glycan array binding signal (z-score) [3]: -0.418
- glycan array binding signal (z-score) [4]: -0.622
- glycan array binding signal (z-score) [5]: 0.548
- glycan array binding signal (z-score) [6]: 0.414
- glycan array binding signal (z-score) [7]: 12.2
- glycan array binding signal (z-score) [8]: -0.916
- glycan array binding signal (z-score) [9]: 0.437
- glycan array binding signal (z-score) [10]: 0.313
- glycan array binding signal (z-score) [11]: 0.741
- glycan array binding signal (z-score) [12]: 3.1
- glycan array binding signal (z-score) [13]: 0.513
- glycan array binding signal (z-score) [14]: 0.373
- glycan array binding signal (z-score) [15]: 0.748
- glycan array binding signal (z-score) [16]: 1.09
- glycan array binding signal (z-score) [17]: 0.525
- glycan array binding signal (z-score) [18]: -0.104
- glycan array binding signal (z-score) [19]: 0.498
- glycan array binding signal (z-score) [20]: -1.12
- glycan array binding signal (z-score) [21]: 2.62
- glycan array binding signal (z-score) [22]: 0.617
- glycan array binding signal (z-score) [23]: 2.21
- glycan array binding signal (z-score) [24]: 2.31
- glycan array binding signal (z-score) [25]: 2.91
- glycan array binding signal (z-score) [26]: 0.129
- glycan array binding signal (z-score) [27]: -0.463
- glycan array binding signal (z-score) [28]: 0.338
- glycan array binding signal (z-score) [29]: -0.674
- glycan array binding signal (z-score) [30]: -0.007
- glycan array binding signal (z-score) [31]: 2.92
- glycan array binding signal (z-score) [32]: 5.75
- glycan array binding signal (z-score) [33]: -0.217
- glycan array binding signal (z-score) [34]: 0.028
- glycan array binding signal (z-score) [35]: -0.782
- glycan array binding signal (z-score) [36]: -0.725
- glycan array binding signal (z-score) [37]: 2.94
- glycan array binding signal (z-score) [38]: 2.1
- glycan array binding signal (z-score) [39]: 0.252
- glycan array binding signal (z-score) [40]: -0.859
- glycan array binding signal (z-score) [41]: -0.36
- glycan array binding signal (z-score) [42]: 0.032
- glycan array binding signal (z-score) [43]: -0.673
- glycan array binding signal (z-score) [44]: 1.47
- glycan array binding signal (z-score) [45]: 1.45
- glycan array binding signal (z-score) [46]: 2.81
- glycan array binding signal (z-score) [47]: 0.18
- glycan array binding signal (z-score) [48]: -1.25
- glycan array binding signal (z-score) [49]: -1.24
- glycan array binding signal (z-score) [50]: 1.11
